# From PubChem BioAssay AID720706 (Broad Institute, 2013)
# About 5,500 (1.6%) of roughly 350,000 compounds were called active.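 How the source made its calls: active means significant combined selectivity score with lowered wild-type GFP, culture density cut under 30%, mutant RFP and density less affected; inactive means any of these conditions unmet.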 What follows is part of a selection rich in actives, with near analogues and random picks from the rest.
# Assay: reduced GFP signal of wild-type E. coli, primary screen, bacterial rRNA inhibitor project, GFP/RFP fluorescence, OD600, single point (AID 720706)
# Conditions: E. coli WT GFP vs humanized-ribosome RFP mutants, 24 h; GFP signal change (wild-type ribosome): stronger effect = lower value, DMSO median 0, no signal -100; OD600 change: measured here: OD600 growth, DMSO median 0, no signal -100; RFP signal change: measured here: RFP humanized mutant strains, DMSO median 0, no signal -100, concentration not given here
Compound,GFP signal change (wild-type ribosome),OD600 change,RFP signal change
COc1cccc(OC)c1C(=O)NC(=S)NCc1ccco1,10.3% (inactive),5.07%,-0.715%
C[C@H]1CN([C@@H](C)CO)S(=O)(=O)c2ccc(-c3cncnc3)cc2O[C@H]1CN(C)Cc1ccncc1,0.29% (inactive),1.07%,0.44%
Cn1c(=O)n(C)c2cc(NS(=O)(=O)c3ccc(F)cc3)ccc21,0.225% (inactive),0.76%,-4.92%
C[C@H](CO)N1C[C@H](C)[C@H](CN(C)C(=O)C2CC2)Oc2ncc(C#Cc3ccccc3)cc2C1=O,-0.859% (inactive),2.9%,-0.79%
COc1cccc(CN(C)CC(=O)NCc2ccccc2Cl)c1OC,-25.4% (active),-20.5%,1.05%
CO[C@@H]1CN(C)C(=O)c2ccc(NC(C)=O)cc2OC[C@@H](C)N(CC2CC2)C[C@H]1C,2.26% (inactive),-1.92%,1.24%
CCC(=O)N1CCC2(CC1)CN(Cc1ccc(Cl)cc1)[C@@H](CO)c1[nH]c3cc(OC)ccc3c12,0.255% (inactive),-3.27%,4.57%
O=C(/C=C/c1cn(-c2ccccc2)nc1-c1ccc2c(c1)OCCO2)NCCCN1CCOCC1,-59.2% (inactive),-80.4%,-18.1%
COc1ccc(C#Cc2ccc([C@H]3[C@@H](CO)N4CCCCN(S(=O)(=O)c5cn(C)cn5)C[C@H]34)cc2)cc1,-58.4% (inactive),-77.4%,-16.4%
CCc1ccc(NC(=O)N2CCc3ccccc3C2)cc1,-10.5% (inactive),-10.6%,-3.21%
COc1ccc(NS(=O)(=O)c2cccc(C(=O)NCCc3ccc(S(N)(=O)=O)cc3)c2)cc1,-0.729% (inactive),-4.13%,2.24%
CO[C@@H]1CN(C)C(=O)c2cc(NC(=O)NC3CCCCC3)ccc2OC[C@@H](C)N(C(C)=O)C[C@H]1C,1.07% (inactive),3.15%,-0.812%
CC(=O)C(CC(=O)N1CCCC1)C(=O)Nc1ccc(Cl)cc1 (stereo unspecified),1.69% (inactive),9.42%,0.378%
CN1C(=O)c2cc(NC(=O)c3ccccc3)ccc2OC[C@@H]2O[C@@H](CC(=O)NC3CCCC3)CC[C@H]21,0.592% (inactive),4.01%,0.386%
CN(c1cccc(NC(=O)c2ccc(CN3CCc4ccccc4C3)cc2)c1)S(C)(=O)=O,-21.5% (active),-11.3%,-3.92%
Cc1nc2nc[nH]n2c(=O)c1C/C=C/c1ccccc1,-22.4% (active),1.36%,-5.82%

Compound,GFP signal change (wild-type ribosome),OD600 change,RFP signal change
COc1cccc(-c2cn(CC[C@H]3CC[C@H](NC(=O)CN(C)C)[C@H](CO)O3)nn2)c1,-0.8% (inactive),-2.58%,-0.651%
O=C(C[C@@H]1CC[C@H]2[C@@H](COC[C@H](O)CN2C(=O)Nc2ccccc2)O1)NCCc1ccncc1,6.3% (inactive),12.9%,-0.44%
CCCN1C[C@@H](C)[C@@H](OC)CN(C)C(=O)c2cc(NC(=O)NC3CCCCC3)ccc2OC[C@H]1C,2.68% (inactive),4.16%,-1.33%
CCCCNC(=O)C1(O)c2ccccc2NC(=O)N1c1ccc(Cl)cc1 (stereo unspecified),-25.8% (active),-20.4%,0.114%
C[C@@H](C(=O)N(C)C[C@H]1OCc2ccccc2-c2c(n(C)c3ccccc23)C(=O)N([C@@H](C)CO)C[C@@H]1C)c1ccccc1,-2.7% (inactive),-4.37%,3.17%
O=C(C[C@H]1C=C[C@H](NC(=O)CC2CC2)[C@@H](CO)O1)NCc1ccccc1,-2.86% (inactive),-1.4%,0.749%
Cn1cnc(CCNC(=O)C[C@@H]2CC[C@H]3[C@@H](COC[C@@H](O)CN3C(=O)Nc3ccc(Cl)cc3)O2)c1,-23.1% (inactive),-23.2%,-3.05%
Cc1cc(C(=O)O)ccc1[N+](=O)[O-],-5.96% (inactive),-5.09%,-0.268%
COCC#Cc1cnc2c(c1)C(=O)N([C@H](C)CO)C[C@@H](C)[C@@H](CN(C)Cc1ccccc1F)O2,4.01% (inactive),9.71%,-0.92%
NS(=O)(=O)c1cccc(NC(=O)CSc2nc3ccccc3n2-c2ccccc2)c1,-43.3% (active),-4.95%,0.431%
CCN(CC)C(=O)c1sc2nc(-c3ccccc3)ccc2c1N,-15.6% (active),-3.66%,4.88%
C[C@@H]1CN([C@@H](C)CO)C(=O)c2cccc(N(C)C)c2O[C@@H]1CN(C)S(C)(=O)=O,0.068% (inactive),11.7%,1.6%
CCOc1ccccc1N1CCN(C(=O)c2ccc3[nH]c(C)c(C)c3c2)CC1,-34.6% (active),-17.6%,7.07%
Cc1cc(C)n2nc(SCC(=O)NC(=O)NCc3ccco3)nc2n1,24.5% (inactive),11.7%,-0.644%
C[C@H](CO)N1C[C@H](C)[C@H](CN(C)C)Oc2ccc(NC(=O)c3ccncc3)cc2CC1=O,2.76% (inactive),14.2%,0.42%
CO[C@@H]1CN(C)C(=O)c2cc(NC(=O)C3CC3)ccc2OC[C@@H](C)N(C(=O)NC(C)C)C[C@@H]1C,2.5% (inactive),1.51%,-0.768%
